Screens as filed in PubChem.
Pol iota inh = qHTS for Inhibitors of Polymerase Iota; Potency, µM (highest dose often 115 µM), for inactives: at the top dose activity, negative = inhibition, actives largely listed as inhibitors; 390,000 compounds, 1% hits; Pol iota fluorescent replication assay, 10 min; DNA polymerase iota (Homo sapiens), Q9UNA4
Target sequence (Q9UNA4 whole entry, looked up): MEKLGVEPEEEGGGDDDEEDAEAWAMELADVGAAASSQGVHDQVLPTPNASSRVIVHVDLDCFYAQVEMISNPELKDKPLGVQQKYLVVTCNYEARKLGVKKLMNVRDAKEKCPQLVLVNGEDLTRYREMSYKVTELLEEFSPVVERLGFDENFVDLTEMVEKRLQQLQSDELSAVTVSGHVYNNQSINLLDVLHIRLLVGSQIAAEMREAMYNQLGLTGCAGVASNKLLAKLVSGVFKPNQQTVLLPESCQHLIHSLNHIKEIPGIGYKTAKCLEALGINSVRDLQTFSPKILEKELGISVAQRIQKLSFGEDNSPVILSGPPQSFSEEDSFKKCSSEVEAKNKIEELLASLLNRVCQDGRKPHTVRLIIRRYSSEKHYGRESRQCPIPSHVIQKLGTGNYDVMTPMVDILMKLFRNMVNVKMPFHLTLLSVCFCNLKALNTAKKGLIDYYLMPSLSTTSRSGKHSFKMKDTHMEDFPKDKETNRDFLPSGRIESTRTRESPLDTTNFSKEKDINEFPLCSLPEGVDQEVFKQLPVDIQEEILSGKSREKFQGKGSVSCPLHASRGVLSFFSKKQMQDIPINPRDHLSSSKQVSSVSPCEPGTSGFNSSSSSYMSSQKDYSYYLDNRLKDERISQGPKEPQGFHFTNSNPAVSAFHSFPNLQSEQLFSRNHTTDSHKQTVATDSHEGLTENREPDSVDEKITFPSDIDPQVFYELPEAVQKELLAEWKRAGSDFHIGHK
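Pol iota at 10 nM preincubated 15 min with compounds at room temperature; reaction started with fluorescent substrate, 50 nM final. Fluorescence read kinetically at 0 and 10 min; buffer-only wells as negative control.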
WRN inhibitor = qHTS for Inhibitors of WRN Helicase; Potency, µM (doses to about 114 µM), for the others: at the highest dose activity change, negative = inhibition, usual class: inhibitors; Bifunctional 3'-5' exonuclease/ATP-dependent helicase WRN (Homo sapiens), Q14191; 360,000 compounds, 0.46% hits; WRN helicase unwinding, fluorescent forked duplex, kinetic; further: on the % scale 0 is the no-effect control and ±100 the full control effect; nearly all actives have a fitted effect of over 55% in size
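Screening of the MLSMR collection measured strand separation of a quenched forked DNA duplex (100 nM) by 20 nM WRN with 2 mM ATP, all final. Compounds were preincubated with enzyme 15 min at room temperature.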
FEN1 inh = qHTS Assay for the Inhibitors of Human Flap endonuclease 1 (FEN1); P39748; Recombinant FEN1 flap cleavage, fluorescence, 15 min; Potency, µM (titrated, usually from 114 µM), for inactives: at the top dose activity change, negative = inhibition, actives largely listed as inhibitors; 390,000 compounds, 0.35% hits; further: on the % scale 0 is the no-effect control and ±100 the full control effect; nearly all actives have a fitted effect of over 65% in size
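Steps: FEN1 (10 nM) dispensed; compound added by pin tool; 15 min at room temperature; substrate added to 50 nM final; reads at 0 min and 15 min; data normalized and fitted (four-parameter Hill).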
Pol eta inh = qHTS for Inhibitors of Polymerase Eta | Potency, µM (highest dose often 114 µM), inactives show top-dose activity change, negative = inhibition, actives largely listed as inhibitors | recombinant Pol eta, fluorescent DNA replication assay | AID 588591, 2011 | 390,000 compounds, 1.2% hits; further: on the % scale 0 is the no-effect control and ±100 the full control effect
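Pol eta at 10 nM preincubated with compounds 15 min at room temperature; reaction started with fluorescent substrate (50 nM final) and read kinetically at 0 and 10 min.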
Pol beta inh = qHTS Assay for Inhibitors of DNA Polymerase Beta | P06746 | Pol beta primer extension/strand displacement, fluorescence kinetic | Potency, µM (highest dose often 114 µM), for inactives: at the top dose activity change, negative = inhibition, actives largely listed as inhibitors | 340,000 compounds, 1.3% hits; further: on the % scale 0 is the no-effect control and ±100 the full control effect
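10 nM enzyme + cpd, 15 min RT; start with substrate 50 nM final; read 0 min and after 10 min RT. Corrected, normalized data; 4-parameter Hill curve fit.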
Pol kappa inh = qHTS for Inhibitors of Polymerase Kappa. DNA polymerase kappa (Homo sapiens), Q9UBT6. purified Pol kappa, fluorescent DNA synthesis assay, 10 min. Potency, µM (series often up to 107 µM), without a hit: at the highest dose activity, negative = inhibition, usual class: inhibitors. 400,000 compounds, 0.53% hits. AID 588579, 2011; further: on the % scale 0 is the no-effect control and ±100 the full control effect
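Readout: fluorescence, taken kinetically at 0 and 10 min. Conditions: 10 nM Pol kappa, 15 min RT compound preincubation, 50 nM substrate final. Controls: enzyme-free buffer wells.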
Numbers without * were called inactive; ? = inconclusive; · = no result given; ! = not active in a repeat; [ ] = dose if it differs, or a comment. In the library only some 2.4% were active in any assay of this set; here they are far more common. The call rests on the fitted dose curve; in most records, active means well fitted curve in the direction sought with a large enough effect; inconclusive means small, poorly fitted or top-dose-only effect, or another doubt; inactive means no such curve, though single readings can be large; an effect the other way counts as inactive or inconclusive. Potency means the concentration at half of the fitted maximal effect.

SMILES	Pol iota inh	WRN inhibitor	FEN1 inh	Pol eta inh	Pol beta inh	Pol kappa inh
Cc1cc(/C=C2/C(=N)N3C(=NC2=O)SN=C3S(C)(=O)=O)c(C)n1-c1ccccc1F	?	-12%[57.1 µM]	-9%	79µM*	5%	-13%
CCc1ccccc1NC(=O)Cn1c(=O)n(Cc2ccco2)c(=O)c2ccccc21	0%	·	15%	-8%	-14%	-12%
Cc1ccc(C(=O)c2cn(Cc3cc(C)ccc3C)c3nc(C)ccc3c2=O)cc1	-16%	·	-15%	?	0%	-3%
CN1CCN(C2=CC3=CC(=C(C#N)C#N)CCC3CC2)CC1 (stereo not given)	89µM*	-6%	-8%	-5%	0%	-4%
CCOc1ccc(-n2c(C)nc3cc(C(=O)NC4CCCC4)ccc32)cc1	-6%	·	13%	8%	-2%	-12%[60.1 µM]
O=C(COc1ccc(Cl)cc1Cl)Nc1ccc(C(=O)OC2CCCCC2)cc1	9%	·	-1%	·	5%	-23%
Cc1c([N+](=O)[O-])cc(N2C(=O)C=CC2=O)cc1[N+](=O)[O-]	10µM*	-12%	-2%	-14%	·	?
C#CCOCCOCCOCCNc1nc(N2CCN(C(=O)[C@H](Cc3cc4ccccc4[nH]3)n3cc([C@@H](N)CC(C)C)nn3)CC2)nc(N2CCN(C(=O)[C@H](Cc3cc4ccccc4[nH]3)n3cc([C@@H](N)CC(C)C)nn3)CC2)n1	?	-19%	-16%	-3%	28µM*	-3%
CC(C)[C@H](NC(=O)[C@@H](Cc1c[nH]c2ccccc12)NC(=O)[C@H](Cc1ccc(O)cc1)NC(=O)[C@@H](N)CC(=O)O)C(=O)N[C@H](Cc1c[nH]c2ccccc12)C(=O)N[C@H](Cc1c[nH]c2ccccc12)C(=O)N[C@@H](CCCCN)C(N)=O	·	·	·	·	·	-10%[12 µM]
CCOc1ccc(NC(=O)c2cc(=O)c3cc(CC)ccc3o2)cc1	28%	·	-2%	?	?	1%
O=C(COc1ccccc1C(=O)Nc1ccccc1)NCCCCc1ccccc1	-27%	·	-10%	·	·	-2%
COc1cc(OC)c2c(C)c(CC(=O)NCc3ccccc3OC)c(=O)oc2c1	3%	·	2%	28µM*	-11%	-5%
Cc1ccc2onc(CC(=O)N3CCN(c4cc(Cl)ccc4C)CC3)c2c1	4%	·	2%	-22%	15%	-10%
O=[N+]([O-])c1cc(CN2CCN(c3cccc(C(F)(F)F)c3)CC2)c2cccnc2c1O	84%	-10%	?	-24%	18µM*	-26%
Cc1ccc(NC(=O)c2ccc(-n3cccn3)c([N+](=O)[O-])c2)cc1	-2%	-5%	-21%	-6%	0%	0%
CCCC(=O)OCCNc1cc(SCc2ccco2)c2nonc2c1[N+](=O)[O-]	2.5µM*	35µM*	-26%	11µM*	11µM*	35µM*
COc1ccccc1O	-19%	6%	1%	-6%	-2%	14%
COc1cc(OC)cc(C(=O)Nc2ccc(NC(=O)c3ccco3)c(Cl)c2)c1	25µM*	-3%	-4%	?	?	-14%
O=C(c1cccc(S(=O)(=O)N2CCN(c3ccccc3)CC2)c1)N1CCCCCCC1	20%	-4%	-1%	-19%	·	-5%
CCc1ccc(S(=O)(=O)/N=C2\C=CC(=O)c3ccccc32)cc1	·	·	·	·	17%	·
CC(C)CN(CC(C)C)C1=N/C(=C\c2ccco2)C(=O)N1c1ccccc1	?	-17%	-8%	-11%	28µM*	-39%
CCCNC(=O)c1ccc(Cn2cc(C(F)(F)F)ccc2=O)cc1	89µM*	2%[57.1 µM]	-3%	-17%	-2%	-23%
COc1ccc(C(NC(=O)/C=C\c2ccco2)c2ccc(OC)c(OC)c2)cc1 (stereo not given)	?	-4%	-6%	?	?	-18%
C(=C\c1ccnc2ccccc12)/c1ccc(N2CCNCC2)cc1	20%	·	-12%	·	·	5%
O=C(O)c1ccc(Cl)c2c1C1C=CCC1C(c1ccccn1)N2 (stereo not given)	·	·	·	·	8.9µM*	·
SMILES	Pol iota inh	WRN inhibitor	FEN1 inh	Pol eta inh	Pol beta inh	Pol kappa inh
CCCCN1/C(=C/c2ccc3ccccc3[n+]2CC)Sc2ccccc21	5%	-2%	40µM*	-23%	50µM*	-40%
CN(C)N1C(=O)/C(=C/c2ccco2)SC1=Nc1ccccc1	?	-8%	1%	-3%	·	-19%
O=C(Nc1cccc(NC(=O)c2ccc(Br)o2)n1)c1ccc(Br)o1	14µM*	?	-6%	?	26%	-11%
NCCCCC(N)C(=O)NC(Cc1ccc(O)cc1)C(=O)NC(CCCCN)C(=O)O (stereo not given)	·	·	·	·	·	-6%[60.1 µM]
COc1ccc2c(c1)c1c(c(=O)n(CCc3ccccc3)c(=O)n1Cc1ccc(Cl)cc1)n2C	16%	·	-2%	-12%	29%	9%
CO[C@@]1(NC(=O)Cc2cccs2)C(=O)N2C(C(=O)O)=C(COC(N)=O)CSC21 (stereo not given in full)	·	·	·	·	·	32µM*
CC(Sc1ccsc1[N+](=O)[O-])C(=O)NCc1ccccc1 (stereo not given)	·	·	·	·	2%	·
O=C1CC(SC(=S)C2CCCC2=O)C(=O)N1 (stereo not given)	·	35µM*	·	7.1µM*	·	·
COc1cc(NC(=O)c2ccco2)c(OC)cc1NC(=O)c1cc(OC)c(OC)c(OC)c1	13%	3%	-20%	-12%	40µM*	0%
O=C(Cn1cnc2scc(-c3ccccc3)c2c1=O)NCc1ccco1	56µM*	-19%	5%	22µM*	28µM*	?
Cc1cc(Cl)cc(Cl)c1OCC(=O)NCc1ccco1	?	-4%[11.6 µM]	-3%	20µM*	40µM*	-43%
Cc1ccc(-c2nn(CCC(=O)O)cc2/C=C\C(=O)c2ccc(Br)cc2)cc1	40µM*	?	-2%	79µM*	-23%	4%
O=C(O)c1cccc(S(=O)(=O)Nc2cccc(S(=O)(=O)N3CCCCCC3)c2)c1	89µM*	0%[11.6 µM]	3%	2%	4%	-16%
Cc1ccc(NC(=O)CSc2nnc3c(n2)[nH]c2ccccc23)cc1	26%	3%	11%	-17%	11%	-6%
COc1ccc(-c2nc(-c3ccc(NC(=O)c4ccncc4)cc3)no2)cc1OC	6%	5%	-10%	4%	-22%	-6%
O=S(=O)(O)c1cccc2c(N=Nc3ccc(O)c4ncccc34)cccc12	?	22µM*	?	3.2µM*	?	-99%
Cc1nc(NC(=O)COC(=O)/C=C/c2ccco2)c(Cl)cc1Cl	32µM*	-1%[11.6 µM]	-4%	28µM*	·	71µM*
COC(=O)c1ccc(/C=C/C(=O)OCC(=O)Nc2ncc(Cl)cc2Cl)cc1	46%	1%	-3%	-9%	·	7%
CCCCC[C@@H](/C=C/C1C(=O)C=C[C@H]1C/C=C\CCCC(=O)O)OC(C)=O (stereo not given in full)	?	-4%[11.6 µM]	5%	45µM*	·	-19%
CCOc1ccccc1NC(=O)Cn1nnc2sc3c(c2c1=O)CCC(C(C)(C)C)C3 (stereo not given)	0%	·	-7%	·	9%	1%
CC(=O)C1=C(O)C(=O)N(c2ccc(Br)cn2)C1c1ccccc1[N+](=O)[O-] (stereo not given)	23%	10%	14%	-3%	0%	-6%
